High-throughput results as filed in PubChem.
A selection: hits, their analogues and other compounds. The true share with any hit is near 3.1%.
Wnt act = Wnt/beta-catenin pathway activation; Wnt/beta-catenin reporter cell assay, activator, plate reader; activation, % at 9.35 µM; 1.2% of 300,000 active; in the data active means activation above about 30%, passing the limit was not always enough; inconclusive means no clear call, values can overlap the other calls
C2C12 statin = suppressors of simvastatin-induced myotoxicity in C2C12 myotubes; ATP luminescence, 48 h; scaled: DMSO 0, geranylgeraniol control 100; AID 602340; rescue of ATP level, % at 7.49 µM; 0.78% of 330,000 active;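 active means mean ATP rescue above about 67%, or every replicate alone reaching that limit, limit read from the data, passing the limit was not always enough; inconclusive means no clear call, values can overlap the other calls; inactive means mean under the limit and some replicate under it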;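 further: myotubes were challenged with 10 µM simvastatin during compound exposure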
Rtt109 Vps75 = C. albicans Rtt109 histone acetyltransferase inhibition | inhibition, % at 34.9 µM | purified Rtt109/Vps75, ThioGlo CoA-SH fluorescence, 4 h | 0.16% of 330,000 active | Q5AAJ8;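 active means inhibition of at least 50% in every replicate; inconclusive means best replicate reaches 50% inhibition but some replicates fall short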
Target sequence (Q5AAJ8 whole entry, looked up): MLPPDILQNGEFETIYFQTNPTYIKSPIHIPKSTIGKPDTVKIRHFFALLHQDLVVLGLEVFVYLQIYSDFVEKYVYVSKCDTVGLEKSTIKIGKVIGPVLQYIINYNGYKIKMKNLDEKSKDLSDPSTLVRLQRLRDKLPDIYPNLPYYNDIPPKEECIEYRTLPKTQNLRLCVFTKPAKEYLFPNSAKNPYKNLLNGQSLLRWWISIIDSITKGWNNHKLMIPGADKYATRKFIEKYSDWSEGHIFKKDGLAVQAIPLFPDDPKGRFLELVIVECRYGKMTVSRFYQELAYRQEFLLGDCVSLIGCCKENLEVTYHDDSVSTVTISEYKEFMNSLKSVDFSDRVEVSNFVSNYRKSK
esBAF inh = inhibitors of esBAF chromatin remodeling in mouse ES cells. 2% of 350,000 active. reporter increase, % at 12.5 µM. Bmi1-luciferase knock-in reporter, 24 h; 100% = twice the neutral-well signal; in the data active means activation above about 40%; inconclusive means no clear call, values can overlap the other calls;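 further: a rise in the Bmi1 reporter signal indicates esBAF inhibition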
MITF act = MITF TRPM1 promoter activation in melanoma cells; SK-MEL-5 TRPM1-promoter luciferase, 24 h; % of positive control, neutral wells = 0; activation, % at 12.5 µM; 0.75% of 300,000 active;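 active means mean activation of at least 80% with every replicate also reaching 80%; inconclusive means mean reaches 80% but some replicate falls short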
Large screens that a line does not name were inactive.

C[C@@H]1CN([C@H](C)CO)C(=O)c2cc(-c3ccc(F)cc3)cnc2O[C@H]1CN(C)CC1CCCCC1	none (no result: Wnt act, Rtt109 Vps75, MITF act)
O=C1CC(c2ccco2)CC2=C1C=Nc1ccccc1N2 (stereo not given)	Wnt act 45
C[C@@H]1CN([C@@H](C)CO)C(=O)c2cc(NC(=O)Nc3ccc(F)cc3)ccc2O[C@@H](C)CCCCO[C@@H]1CN(C)Cc1ccc2c(c1)OCO2	none (no result: Wnt act, Rtt109 Vps75, MITF act)
O=C(Nc1ccc(OCc2ccccc2)cc1)c1cccs1	esBAF inh 68.5 (no result: MITF act)
CCc1sc(C(=O)Nc2ccc3c(c2)OCCO3)cc1Br	Wnt act 43.2, esBAF inh 51.2, MITF act 104.2
COc1ccc(-n2nnc3c(SCC(=O)N4CCCc5ccccc54)ncnc32)cc1	Wnt act 50
CCOc1ccccc1NC(=O)Nc1ccc2c(c1)OCO2	none (no result: C2C12 statin, esBAF inh)
Nc1nc(-c2ccc(NC(=O)c3ccco3)cc2)cs1	Wnt act 42
Cc1ccc(-c2nn(-c3ccccc3)cc2/C=N/NC(=O)c2ccc(Br)o2)cc1	esBAF inh 64 (no result: Wnt act)
COc1ccc(/C=C/C(=O)Oc2cccc(/C=N/NC(=O)COc3c(C)cccc3C)c2)cc1	esBAF inh 45 (no result: Wnt act)
Cc1ccc(C2=NN(S(C)(=O)=O)C(c3cccs3)C2)cc1 (stereo not given)	MITF act inconclusive (no result: Wnt act, esBAF inh)
CCCCC(=O)Nc1cc2nn(-c3ccc(OC)cc3)nc2cc1C	esBAF inh 42
Cc1ccc(C(=O)COC(=O)c2ccc(Cl)c(N)c2)s1	esBAF inh 92.1
CCOC(=O)CN(C(=O)CNC(=O)c1ccco1)C(C(=O)NC1CCCCC1)c1cccs1 (stereo not given)	C2C12 statin 124 (no result: Wnt act)
CCCCNC(=O)C(=O)N/N=C/c1ccc(OCc2ccccc2)cc1	none (no result: C2C12 statin, esBAF inh)
COC(=O)C1=C(N)Oc2c(oc(CO)cc2=O)C1c1ccc(F)cc1 (stereo not given)	Wnt act 40 (no result: C2C12 statin, Rtt109 Vps75, esBAF inh, MITF act)
COC(=O)C(=O)C/C(=N/Nc1ncnc2ccccc12)c1ccc(Cl)cc1	none
Cc1ccsc1C(=O)OCC(=O)Nc1sccc1C(N)=O	esBAF inh 88 (no result: Wnt act, MITF act)
CCc1ccc(NC(=O)c2cnn3ccccc23)cc1	none
COc1ccc(/C=C/C(=O)Nc2cccnc2Cl)cc1	Wnt act 43.1, esBAF inh inconclusive, MITF act 96.8 (no result: Rtt109 Vps75)
C[C@@H]1CN([C@H](C)CO)C(=O)Cc2cc(NC(=O)Cc3cn(C)c4ccccc34)ccc2O[C@@H]1CN(C)Cc1ccc2c(c1)OCO2	C2C12 statin 85.8 (no result: Wnt act, Rtt109 Vps75, MITF act)
CCC(=O)N1CC[C@@H]2[C@H](CO)Nc3ccc(-c4ccccc4)cc3[C@@H]21	none (no result: Wnt act, Rtt109 Vps75, MITF act)
C[C@@H]1CCCCO[C@H](CN(C)C(=O)Nc2ccccc2)[C@H](C)CN([C@@H](C)CO)C(=O)c2cc(NS(=O)(=O)c3ccc(Cl)cc3)ccc2O1	none (no result: Wnt act, C2C12 statin, Rtt109 Vps75, MITF act)
C[C@@H]1CN([C@H](C)CO)C(=O)Cc2cc(NS(=O)(=O)c3ccccc3)ccc2O[C@H]1CN(C)C(=O)Nc1ccc2c(c1)OCO2	none (no result: Wnt act, Rtt109 Vps75, MITF act)
O=C(C[C@@H]1C=C[C@H](NC(=O)c2ccncc2)[C@@H](CO)O1)Nc1ccc(-c2ccccc2)cc1	none (no result: Wnt act, Rtt109 Vps75, MITF act)
Oc1c(C(Nc2cccc(C(F)(F)F)c2)c2ccncc2)ccc2cccnc12 (stereo not given)	Wnt act 53 (no result: C2C12 statin, esBAF inh)
CC(C)NC(=O)Nc1ccc2c(c1)CC(=O)N([C@@H](C)CO)C[C@@H](C)[C@H](CN(C)C(=O)Nc1ccc3c(c1)OCO3)O2	none (no result: Wnt act, Rtt109 Vps75, MITF act)
C[C@H](CO)N1C[C@H](C)[C@H](CN(C)C(=O)c2ccccc2)OCCCC[C@H](C)Oc2ccc(NS(=O)(=O)c3ccccc3)cc2C1=O	none (no result: Wnt act, C2C12 statin, Rtt109 Vps75, MITF act)
Cc1noc(C)c1NC(=O)N(C)C[C@H]1OCCCC[C@@H](C)Oc2ccc(NC(=O)c3ccncc3)cc2C(=O)N([C@H](C)CO)C[C@@H]1C	none (no result: Wnt act, Rtt109 Vps75, MITF act)
CCC1(C)Cc2c(sc3[nH]c(=O)[nH]c(=O)c23)CS1 (stereo not given)	C2C12 statin 99.7
COc1ccc(-c2cn(CC[C@H]3CC[C@H](N)[C@@H](CO)O3)nn2)cc1	none (no result: Wnt act, Rtt109 Vps75, MITF act)
Cc1ccc(OCC(=O)Nc2cccnc2Cl)cc1C	MITF act 87.2
O=C(c1cc2cc(Br)ccc2o1)N1CCCCC1	esBAF inh 49 (no result: C2C12 statin)
COc1ccccc1Oc1ccc2c(c1)C(=O)N(CC(=O)O)C2=O	none (no result: Wnt act)
Cc1ccc(CNc2nc3ccccc3n2C)cc1	none (no result: MITF act)
O=C(NCc1ccco1)Nc1c(Cl)cc(Cl)cc1Cl	none (no result: C2C12 statin, Rtt109 Vps75, esBAF inh, MITF act)
CCOc1ccc(N(C)c2ccc(/C=C3/SC(=S)NC3=O)cc2)cc1	none (no result: MITF act)
C=CCOc1ccc(/C(O)=C2\C(=O)C(=O)N(CCOC)C2c2cccnc2)cc1 (stereo not given)	Rtt109 Vps75 60
COc1cc(OC)c(NC(=O)CCCn2c(=O)oc3ccccc32)cc1Cl	none (no result: Wnt act, C2C12 statin, esBAF inh)
O=C(O)COc1ccccc1Cc1ccccc1	none (no result: C2C12 statin)
CN(C(=O)CN1CCN(c2cnn(-c3ccccc3)c(=O)c2Cl)CC1)C1CCS(=O)(=O)C1 (stereo not given)	Wnt act 44
O=C(OCC(=O)c1ccc[nH]1)c1ccc(C(F)(F)F)cc1	none
COc1ccc(CN2[C@@H]3CN(C(=O)Nc4ccc(F)cc4)c4ccccc4[C@@H]3[C@@H]2CO)cc1	none (no result: Wnt act, Rtt109 Vps75, MITF act)
CO[C@H]1CC[C@H]2CCOc3ccc(C#N)cc3C(=O)N(C)CCCC(=O)N(C)C[C@@H]1O2	none (no result: Wnt act, Rtt109 Vps75, MITF act)
CC(=O)Oc1ccc(/C=C2/CCc3ccccc3C2=O)cc1	esBAF inh 52
O=C(CSC(=S)N1CCCC1)c1ccccc1	Wnt act 45
COc1ccc(CNC(=O)c2c(O)c3cccc4c3n(c2=O)CCC4)cc1	none (no result: Wnt act)
Cc1ccccc1NC1=NC(C)(C)N=C(N)N1	none
CS(=O)(=O)N1N=C(c2ccc(Br)cc2)CC1c1cccs1 (stereo not given)	esBAF inh 77 (no result: Wnt act)
O=C(/C=C/c1ccccc1)NC(=S)NNC(=O)Cc1cccs1	C2C12 statin 104 (no result: Wnt act)
O=C(Nc1ccccc1Cl)OC1CCCCC1	esBAF inh 56
